# Compound activity from PubChem BioAssay.
# Only some compounds are listed: those with a hit (about 7.9% of all), similar ones and a draw of the others.
# KB-3-1 cytotox = kills parental KB-3-1 adenocarcinoma cells. actives 1.4% (n = 400,000). AID 1347075. KB-3-1 viability, CellTiter-Glo ATP luminescence, 72 h. Potency, µM (top dose mostly 46.1 µM), most hits filed as cytotoxic; further: on the % scale 0 is the no-effect control and ±100 the full control effect; nearly all actives have a fitted effect of over 60% in size
#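 Cells are dispensed, compounds pinned in, plates held at 37 °C for 72 h, then CellTiter-Glo is added and luminescence read after 10 minutes. Cell line: parental KB-3-1 in phenol-red-free DMEM, 10% FBS.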
# KB-V1 cytotox = kills drug-selected multidrug resistant KB-V1 cells | actives 3.4% (n = 400,000) | AID 1347076 | KB-V1 MDR cells viability, CellTiter-Glo, 72 h | Potency, µM (titrated, usually from 46.1 µM), usual class: cytotoxic; further: on the % scale 0 is the no-effect control and ±100 the full control effect; nearly all actives have a fitted effect of over 60% in size
#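 In this primary screen, KB-V1 cells overexpressing P-gp are incubated with library compounds (lowest to highest concentration) for 72 h at 37 degrees C before a luminescent ATP viability read.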
# MCF10A rerep = DNA re-replication induction in MCF 10a cells. AID 624296. MCF 10A DNA re-replication, Hoechst nuclear intensity, 48 h. Potency, µM (titrated, usually from 46.1 µM), inactives show at the highest dose activity, positive = re-replication, most hits filed as activators. actives 2.9% (n = 350,000); further: % of control where 0% means no effect; nearly all actives have a fitted effect of over 50% in size
# SW480 rerep = inducers of DNA re-replication in SW480 colon cancer cells. actives 1.8% (n = 340,000). AID 624297. Potency, µM (highest dose often 46.1 µM), inactives show at the highest dose re-replication activation, most hits filed as activators. SW480 DNA re-replication, Hoechst DNA content imaging, 48 h; further: % of control where 0% means no effect; nearly all actives have a fitted effect of over 55% in size
#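 Per well, 250 cells were exposed to pinned compound for 48 hr. Nuclear DNA was visualised with Hoechst (40 min, 37 C) and total object intensity recorded by fluorescence scanning.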
# HT1080NT lethal = kills 2HG-producing HT-1080-NT fibrosarcoma cells; HT-1080-NT fibrosarcoma viability, CellTiter-Glo ATP luminescence, 48 h; Potency, µM (highest dose often 46.1 µM), inactives show at the highest dose activity, negative = less viability, usual class: cytotoxic; actives 1.6% (n = 360,000); AID 686970;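 further: NT is the 2HG producing partner of a matched IDH1 knockdown line; 0% = DMSO-treated cells and -100% = media-only wells without cells; nearly all actives have a fitted effect of over 55% in size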
#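 Toxicity toward the 2HG-producing NT line was scored as %Activity, normalised to DMSO and no-cell wells, from CellTiter-Glo luminescence after 48 hours' treatment.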
# HT1080 IDH1KD tx = HT-1080 IDH1 knockdown cell toxicity (counter line). HT-1080 IDH1 knockdown viability, ATP luminescence, 48 h. Potency, µM (top dose mostly 46.1 µM), for the others: at the top dose activity, negative = toxicity, hits mostly cytotoxic. actives 2% (n = 360,000). AID 686971;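 further: 0% = DMSO wells and -100% = cell-free medium wells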
#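 IDH1KD HT-1080 cells, 750/well, RPMI + 5% FBS; compound pinned after 2 h settling; 48 h, 37 °C; CellTiter-Glo luminescence; % activity normalised to DMSO and no-cell wells; curves fitted, classed by r2 and efficacy.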
# Starred values were filed as active, the others as inactive; i = inactive; u = inconclusive; x = no result shown. The call rests on the fitted dose curve; in most records, active means well fitted curve in the direction sought with a large enough effect; inconclusive means small, poorly fitted or top-dose-only effect, or another doubt; inactive means no such curve, though single readings can be large; an effect the other way counts as inactive or inconclusive. Potency means the concentration at half of the fitted maximal effect.
SMILES,KB-3-1 cytotox,KB-V1 cytotox,MCF10A rerep,SW480 rerep,HT1080NT lethal,HT1080 IDH1KD tx
CCOc1ccc(-c2cc(CCCC(=O)NCCc3cc(OC)c(OC)c(OC)c3)no2)cc1,i,i,x,x,x,x
CCc1ccc(OCC(=O)Nc2ccc(Cl)c(-c3nc4cc(C)cc(C)c4o3)c2)cc1,i,i,x,x,x,x
CC(=O)c1cccc(NC(=O)C2CCN(S(=O)(=O)c3ccc4c(c3)CCCN4C(C)=O)CC2)c1,i,i,x,x,x,x
Cc1ccc(C(=O)Nc2ccc3c(c2)OCCO3)o1,i,20.6µM*,0.3%,0.1%,u,u
CCOC(=O)CN1C(=O)N(c2ccc(C)c(C)c2)S(=O)(=O)c2ccccc21,i,u,x,x,x,x
CC(=O)N1c2ccc(C)cc2Sc2c1ccc1ccccc21,i,i,20.6µM*,u,u,-25.0%
Nc1c(N(CCC2=CCCCC2)C(=O)COc2ccc(F)cc2Cl)c(=O)[nH]c(=O)n1Cc1ccccc1,8.2µM*,u,11.6µM*,0.4%,18.4µM*,10.3µM*
FC(F)(F)c1cccc(N2CCN(c3ccc4nnc(-c5ccccc5)n4n3)CC2)c1,i,16.4µM*,u,6.1%,-1.7%,-12.3%
COc1ccc(S(=O)(=O)N2CCC(C(=O)Nc3ccc4c(c3)OCCO4)CC2)cc1OC,i,18.4µM*,2.1%,8.9%,-14.8%,-21.1%
COc1ccc(Cn2c(=O)c3cccnc3n(CC(=O)Nc3ccc(C)c(F)c3)c2=O)cc1,i,i,x,x,x,x
O=C(NNc1ccccc1[N+](=O)[O-])Nc1ccccc1,i,i,1.3%,-0.7%,0.7%,-2.4%
CCc1c(C)c(C#N)c2nc3ccccc3n2c1Nc1cccc(C(F)(F)F)c1,u,i,x,x,x,x
COC(=O)c1sccc1NC(=O)Cn1nnc(-c2ccc(C)cc2)n1,i,20.6µM*,3.0%,-4.5%,6.1%,0.3%
COc1cccc(C(C)(O)c2nc(-c3cnc4ccccc4c3)cs2)c1 (stereo not given),i,i,x,x,-20.1%,u
Cc1cccc(C(=O)Nc2ccc(C(=O)Nc3ccc(O)cc3)cc2)c1,i,i,14.6µM*,-0.7%,20.6µM*,7.31µM*
CC1(C)CC[C@]2(C(=O)O[C@@H]3OC(CO)[C@@H](O)[C@H](O)[C@H]3O)CC[C@]3(C)C(=CCC4[C@@]5(C)CC[C@H](O[C@@H]6OC(C(=O)O)[C@@H](O)[C@H](O)[C@H]6O)C(C)(C)C5CC[C@]43C)[C@@H]2C1 (stereo not given in full),i,i,18.4µM*,-4.7%,0.3%,0.3%
COc1cc(/C=N/OCC(=O)Nc2ccc(OC(F)F)cc2)ccc1OCc1ccccc1,23.1µM*,8.2µM*,u,u,u,u
Cc1ccc(-c2nnc(NC(=O)CCS(=O)(=O)c3ccc(F)cc3)o2)c(C)c1,i,i,8.2µM*,1.2%,-14.1%,-8.2%
COc1ccc(NC(=O)N2CCCC(c3nc(-c4ccc(OC)cc4)no3)C2)cc1 (stereo not given),i,i,17.7%,5.3%,-2.7%,-24.3%
COc1ccc(NC(=O)c2ccc(CN(c3cc(Cl)ccc3C)S(=O)(=O)c3ccccc3)cc2)cc1OC,i,3.66µM*,16.3%,5.3%,-0.5%,-7.0%
CCOC(=O)C1CCN(c2nc3c(S(=O)(=O)c4ccc(Br)cc4)nnn3c3ccsc23)CC1,i,i,x,x,x,x
Cc1[nH]n2c(=O)cc(-c3ccc([N+](=O)[O-])cc3)nc2c1-c1ccccc1,u,i,u,u,16.4µM*,16.4µM*
COC(=O)c1sccc1NC(=O)CSc1ccccc1NS(=O)(=O)c1ccc(F)cc1,i,u,u,8.6%,-5.4%,-9.4%
CC(=O)Nc1ccc(-c2nnc(SCC(=O)c3ccc([N+](=O)[O-])cc3)o2)cc1,i,i,x,x,x,x
O=C(NCc1ccc(F)cc1)C1CCN(S(=O)(=O)N2CCCCC2)CC1,i,i,4.6%,-15.2%,-0.2%,7.7%
CCn1c(=O)c(C(=O)Nc2ncccc2O)c(O)c2ccccc21,i,i,u,5.4%,-21.0%,-0.1%
